# Most compounds without a hit are left out; they make up all but 1.6% or so of the library.
# KCNQ2 inh = blocks the rat KCNQ2 potassium channel | O88943 | CHO-K1 KCNQ2, FluxOR thallium flux, 20 min; stronger effect = lower value | B-score at 10 µM | 1.1% of 310,000 active;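 active = fluorescence ratio B-score at most minus 3 library SDs, with starting brightness B-score within 2 library SDs, cut at about -5.5 in these data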
# KCNQ2 enhance = enhances the rat KCNQ2 potassium channel | B-score at 10 µM | 0.54% of 310,000 active | CHO-K1 KCNQ2, FluxOR thallium flux fluorescence; stronger effect = higher value;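 active = fluorescence ratio B-score at least 3 SD of library B-scores, with initial fluorescence B-score within 3 of them, cut at about 5.3 in these data; same plate scores as AID 2156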;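 also: B-score of peak minus minimum over baseline fluorescence ratio after K+ and Tl+ stimulus; positive B-score means potentiation of KCNQ2 with more thallium influx and brighter signal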
# KCNQ2 inh conf = confirmation of rat KCNQ2 potassium channel inhibitors. shares compounds with KCNQ2 inh. AID 493025. activity change, negative = inhibition, % at 10 µM. KCNQ2-expressing cells, thallium flux, inhibition; stronger effect = lower value. 57% of 1,000 active
# KCNQ1 spec = KCNQ2 inhibitor that also affects human KCNQ1 channel | KCNQ1-expressing cells, FluxOR thallium flux fluorescence; stronger effect = lower value | activity change, negative = inhibition, % at 10 µM | 15% of 1,000 active | AID 493026 | shares compounds with KCNQ2 inh;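 active = activity change at least 3 SD of negative controls below their mean in both duplicate wells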;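 also: CHO cells stably transfected with KCNQ1 and depolarized by potassium stimulus; peak minus minimum fluorescence over baseline after thallium addition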
# CHO Tl ctr = activity in parental CHO cells lacking KCNQ2. shares compounds with KCNQ2 inh. thallium flux counter-screen; stronger effect = lower value. activity change, % at 10 µM. 14% of 1,000 active. AID 493029
# KCNQ2 patch conf = confirmation of rat KCNQ2 potassium channel inhibitors; 49% of 550 active; shares compounds with KCNQ2 inh; KCNQ2-expressing cells, automated patch clamp current; calls only at 10 µM; AID 588531
# Hits are given with their value; - = inactive; . = no result given; + = active, no number. Unless noted, no rule for the calls is given here.
SMILES,KCNQ2 inh,KCNQ2 enhance,KCNQ2 inh conf,KCNQ1 spec,CHO Tl ctr,others
CSc1ccc(C(=O)N2CCC(n3nccc3NC(=O)C3CC3)CC2)cc1,-,-,.,.,.,
Clc1ccc(/C=N/NC(=Nc2ccccc2)c2ccccn2)c(Cl)c1,-8.19,-,-27.5%,-,-,KCNQ2 patch conf=+
CCOc1ccc(CCNC(=O)c2cccc(NC3=NC4CS(=O)(=O)CC4S3)c2)cc1 (centres undefined),-,.,.,.,.,
Cc1ccc(C(=O)c2c(NC(=O)c3ccccc3C)sc(C)c2C)cc1,-10.6,-,-27.5%,-,-,KCNQ2 patch conf=-
O=C(N/N=C/c1ccccc1)c1sccc1OCc1ccc(F)cc1,-6.8,-,-,-,-,
CCn1cc(CCCC(=O)NCc2ccccc2OC)c2ccccc21,-,.,.,.,.,
CCOC(=O)C1=NN(C(=O)Cc2ccccc2)C(O)(c2ccc(Cl)cc2)C1 (centres undefined),-,.,.,.,.,
C=CCNC(=O)c1c2c(nc3ccccc13)-c1ccccc1CC2,-7.6,-,-,-,-,
Cn1c(=O)c(N=O)c(N)n(Cc2ccccc2)c1=S,-,.,.,.,.,
CC(NC(=O)c1cccs1)C(S)c1ccccc1 (centres undefined),-10.5,-,-,-,-,
O=C(COC(=O)c1cc(Cl)ccc1Cl)Nc1ccc2[nH]c(=O)[nH]c2c1,-,.,.,.,.,
COCCNC(=O)/C(C#N)=C/C=C/c1ccccc1[N+](=O)[O-],-,-,.,.,.,
COc1ccc(C(c2c(O)ccc3ccccc23)N2CCOCC2)c(OC)c1 (centres undefined),-10,-,-32%,-,-,KCNQ2 patch conf=-
CC(=O)Nc1ccc(NC(=O)c2ccc3c(c2)CCN3S(C)(=O)=O)cc1,-,.,.,.,.,
COc1ccc(NC(=O)CCCC(=O)c2ccccc2)c(OC)c1,-,.,.,.,.,
Cc1ccc(NC(=O)CN2C(=O)NC3(CCCc4ccccc43)C2=O)cc1S(=O)(=O)N1CCOCC1 (centres undefined),-,.,.,.,.,
COc1ccc(C(CCNCc2ccccc2)c2ccc(F)cc2)cc1 (centres undefined),-,.,.,.,.,
O=C(Cc1ccccc1)NC1c2ccccc2-c2ccccc21,-6.8,-,-,-,-,
Cc1nc(CN(C)C(=O)CC2C(=O)NCCN2Cc2ccc(-c3ccccc3)cc2)cs1 (centres undefined),-,-,.,.,.,
O=C(CO/N=C/c1ccccc1OC(F)F)N1CCc2ccccc21,-,.,.,.,.,
O=C(NCC(c1ccco1)N1CCOCC1)c1cccc(Cl)c1 (centres undefined),-,-,.,.,.,
Cc1ccc(S(=O)(=O)C2CS(=O)(=O)CC2O)cc1 (centres undefined),-,-,.,.,.,
CC(C)c1nnc(NC(=O)CC23CC4CC(CC(C4)C2)C3)s1,-,.,.,.,.,
Cc1ccc(C(=O)CCc2ccc(N)cc2)cc1,-,-,.,.,.,
Cc1ccc(C)c(OCC(=O)N2CCc3ccccc3C2)c1,-,.,.,.,.,
SMILES,KCNQ2 inh,KCNQ2 enhance,KCNQ2 inh conf,KCNQ1 spec,CHO Tl ctr,others
Clc1nnc(N/N=C/c2ccccc2)c2ccccc12,-,-,.,.,.,
CCOC(=O)N1CCN(CC(O)COc2ccccc2C(C)C)CC1 (centres undefined),-,-,.,.,.,
CCC1(C(=O)c2ccccc2)C2c3cc(Br)ccc3OC(=O)C21C(=O)N1CCOCC1 (centres undefined),-9.7,-,-,-,-,
CC(=O)C1=C(O)C(=O)N(Cc2ccccc2)C1c1ccc([N+](=O)[O-])cc1 (centres undefined),-,.,.,.,.,
C=CCC(O)(CC=C)CNC(=O)C1CCC(=O)N(CCCc2ccccc2)C1 (centres undefined),-,.,.,.,.,
O=[N+]([O-])c1ccc(C2CCCC/C2=N\OCc2cccc(F)c2)c([N+](=O)[O-])c1 (centres undefined),-8.3,-,-,-,-,
O=C(Nc1ccc(Oc2ccccc2)nc1)C1CCCCN1Cc1ccco1 (centres undefined),-,.,.,.,.,
N#C/C(=C/c1ccc(N2CCCCCC2)o1)c1cccc(F)c1,-,.,.,.,.,
COc1ccc(C2=NN(CC(=O)NCC(OC)OC)C(=O)CC2)cc1,-,-,.,.,.,
C=C1SC(Nc2c(C)cc(C)cc2C)=NC12CCCCC2,-7.6,-,-28%,-,-,KCNQ2 patch conf=-
COCCN(Cc1ccccc1)C(=O)c1cc(-c2ccc(OC)c(OC)c2)nc2ccccc12,-8.9,-,-30%,-,-,KCNQ2 patch conf=+
Cc1ccn2c(/C=N/OCc3cccc(F)c3)c(-c3ccc(Cl)cc3)nc2c1,-7.8,-,-18%,-,-,KCNQ2 patch conf=-
CCCn1c(=O)c(C(=O)NCCc2ccc(OC)cc2)c(O)c2ccccc21,-8.18,-,-,-,-,
O=C1C(Cl)=C(Nc2ccccc2)C(=O)c2ccccc21,-,.,.,.,.,
C=CCn1c(SCc2ccccc2)nc2scc(-c3ccc(C)o3)c2c1=O,-,-,.,.,.,
Cc1ccc(N2CC(C(=O)Nc3cccnc3)CC2=O)cc1Cl (centres undefined),-,-,.,.,.,
CN1CCN(C(=O)C2=C[C@H](c3csc4ccccc34)C[C@H](OCc3ccc(CO)cc3)O2)CC1,-,.,.,.,.,
Brc1ccc(CNCc2cccs2)cc1,-,.,.,.,.,
CC1CCN(C(=O)c2cc3nc(-c4ccccc4)cc(-c4ccccc4)n3n2)CC1,-7.8,-,-35%,-,-,KCNQ2 patch conf=-
CCOC(=O)c1cnc(-n2nc(C)cc2C)nc1NC1CCCCC1,-8.9,-,-33.0%,-,-,KCNQ2 patch conf=+
CC(=O)c1ccc(NC(=S)N2CC(C)CC(C)C2)cc1 (centres undefined),-,-,.,.,.,
Cn1cc(C(C[N+](=O)[O-])c2ccccc2)c2ccccc21 (centres undefined),-,.,.,.,.,
O=C(NCC(c1ccco1)N1CCc2ccccc2C1)c1ccc(Cl)cc1 (centres undefined),-10,-,-31%,-30%,-22%,KCNQ2 patch conf=+
COc1ccc(S(=O)(=O)N2CCN(Cc3ccc(Cl)cc3)CC2)cc1,-,.,.,.,.,
CC1CCC(C(C)C)C(OC(=O)Cn2nnc3c(cnn3-c3ccccc3)c2=O)C1 (centres undefined),-7.3,-,-27%,-,-,
SMILES,KCNQ2 inh,KCNQ2 enhance,KCNQ2 inh conf,KCNQ1 spec,CHO Tl ctr,others
COc1ccc(C(=O)NC2CCCCC2)cc1OC1CCN(C(C)C)CC1,-,.,.,.,.,
Cc1nnc(C)n1/N=C/c1cc(Br)ccc1O,-,.,.,.,.,
Cc1nnc2n(-c3ccccc3)c(=O)c3c4c(sc3n12)COC(C(C)C)C4 (centres undefined),-,-,.,.,.,
CSc1ccccc1NC(=O)CSc1n[nH]c(N)n1,-,.,.,.,.,
O=C(CCCc1ccccc1)NCc1ccc(F)cc1,-,-,.,.,.,
Cc1cc(C)c(N=C2CCCN2Cc2ccccc2)c(C#N)c1,-8.8,-,-32%,-,-,KCNQ2 patch conf=+
CC1Sc2ccc(S(=O)(=O)CCC(=O)N3CCN(c4ccccc4F)CC3)cc2NC1=O (centres undefined),-,-,.,.,.,
COc1cc(-c2cc(C(=O)N(C)Cc3ccccc3)c3ccccc3n2)cc(OC)c1OC,-7.2,-,-28%,-,-,KCNQ2 patch conf=+
